Source: PubChem BioAssay (NCI)
About 79,000 compounds went through this panel and 15% of them were active in at least one assay; those are over-represented in the sample as a whole. A number with no mark means an inactive call. Active and inactive are the calls of the source. No stated cut-off is given here; in the data, active means growth inhibition above about 70%; inactive means the rest.

Experiments:
[1] = NCI Yeast Anticancer Drug Screen. Data for the rad50 strain (AID 155);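 further: 0% = growth of vehicle-only cultures of the same strain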; conditions: S. cerevisiae rad50 strain growth inhibition; at 50.0 µM; active compounds read high
Outline: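 Readout: growth inhibition relative to vehicle-treated cultures. Compound exposure was carried out in a genetically defined yeast strain deficient in DNA damage repair.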

[2] = NCI Yeast Anticancer Drug Screen. Data for the mec2-1 strain (AID 157); conditions: S. cerevisiae mec2-1 strain, at 50.0 µM, active compounds read high
Outline: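 Growth inhibition is read against vehicle-treated controls after compound exposure of the mec2-1 yeast strain, which is defective in DNA damage repair or cell cycle control.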

[3] = NCI Yeast Anticancer Drug Screen. Data for the sgs1 mgt1 strain (AID 161);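 further: 0% = growth of cultures given vehicle only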; conditions: S. cerevisiae sgs1 mgt1 strain, at 50.0 µM, active compounds read high
Outline: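 Percent growth inhibition was derived by comparing compound-exposed mutant yeast with vehicle-exposed cultures. The strain carries alterations in DNA damage repair.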

[4] = NCI Yeast Anticancer Drug Screen. Data for the cln2 rad14 strain (AID 165);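 further: 0% = growth equal to vehicle treated cultures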; conditions: S. cerevisiae cln2 rad14 strain, at 50.0 µM, active compounds read high
Outline: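 Growth inhibition, relative to vehicle-treated controls, is the read-out. The test organism is a yeast strain with defined genetic alterations, cln2 rad14.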

[5] = NCI Yeast Anticancer Drug Screen. Data for the bub3 strain (AID 167); conditions: S. cerevisiae bub3 mutant strain, at 50.0 µM, active compounds read high
Outline: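 Readout: yeast growth inhibition, expressed relative to vehicle-only wells. The test organism is a mutant strain from a panel with lesions in DNA repair or checkpoint genes.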

[6] = NCI Yeast Anticancer Drug Screen. Data for the mlh1 rad18 strain (AID 175); conditions: S. cerevisiae mlh1 rad18 strain growth inhibition; at 50.0 µM; active compounds read high
Outline: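 Cells of a genetically altered yeast strain, deficient in DNA damage repair, were treated with compound. Their growth was then compared with that of vehicle-treated cultures to give inhibition.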

SMILES | growth inhibition [1] | growth inhibition [2] | growth inhibition [3] | growth inhibition [4] | growth inhibition [5] | growth inhibition [6]
C/C(CC(=O)Nc1cc(Cl)c(Cl)cc1Cl)=N\NC(N)=O | 28.8% | 11.7% | 1.55% | 24.4% | 30.3% | 19.4%
Cn1cc2c(=O)n(OS(=O)(=O)c3ccccc3)c(=O)[nH]c2n1 | 12.8% | -11.8% | -4.55% | -4.4% | -5.2% | 8.8%
CC(=O)C1(O)CCC2C3CCC4CC(=O)CCC4(C)C3C(=O)CC21C (stereo not given) | 4.4% | -24.8% | 2.25% | 27.9% | 13.6% | -10.6%
NC(=O)C(CCCCNc1c(C(=O)O)cc([N+](=O)[O-])cc1[N+](=O)[O-])NC(=O)c1ccccc1 (stereo not given) | 14.4% | -6.05% | -19.1% | -7.95% | -2% | 28.8%
COc1cc(Br)c(C=Nc2cccc3cc(OC)c(OC)cc23)cc1OC | -0.9% | -14.3% | -9.9% | 20.4% | -27.1% | -15.9%
NC1NC(=O)C(CCCOc2ccc([N+](=O)[O-])cc2)C(c2ccccc2)N1 (stereo not given) | 3.55% | -11.8% | 6.6% | 2.35% | 21.8% | 10.4%
Cc1cc(N(CCCCl)CCCCl)ccc1C=Nc1cc(Br)c(O)c(Br)c1 | 81% (active) | 52.4% | 93.5% (active) | 52.5% | 76.3% (active) | 84.9% (active)
CCOC(=O)C(NC(N)=O)C(=O)OCC | -1.05% | 15% | 0.95% | -34.7% | 21.9% | 4.7%
N[C@@H]1c2c(Br)sc(Br)c2C(=O)[C@H]1Br | -5.35% | -2.85% | 5.6% | 5.95% | -7.05% | -17.4%
C=CCN1C=CC=C/C1=C\C=C(/C#N)C(=O)OCC | 10.8% | 12.7% | 7.8% | -15.2% | -8.65% | 7.35%
O=S(=O)([O-])[O-].O=c1[nH]cnc2nc[n-]c12.[OH3+].[OH3+].[Zn+2] | -26.8% | -29.2% | -20.6% | -7.9% | -30.9% | -36.2%
OCc1cn(C(c2ccccc2)(c2ccccc2)c2ccccc2)cn1 | -113% | -58.3% | -22.5% | -0.85% | -1% | -30.6%
COc1cc2[nH]c3c(c2cc1OC)CCN[C@]31CC[C@]2(CC3c4c(cc(OC)c(O)c42)CCN3C)C[C@H]1OC (stereo not given in full) | 10.8% | -6% | -16.4% | -2.9% | 7.95% | 7.35%
COc1cccc(C2c3cc4c(cc3OC(N3CCCCC3)C2C)OCO4)c1O (stereo not given) | -22.5% | -31.1% | 0.15% | 18.9% | -2.5% | 0.1%
C/C(=N\NC(=O)c1cccnc1)c1cccc(/C(C)=N/NC(=O)c2cccnc2)n1.CC(=O)[O-].CC(=O)[O-].[Zn+2] | -5.45% | 5.15% | -2.6% | -15.2% | -6.1% | -4%
Cn1c(COC(=O)Nc2ccccc2)c(COC(=O)Nc2ccccc2)c2ccc3cc(Cl)c(Cl)cc3c21 | 72.9% (active) | 78.8% (active) | 76.3% (active) | 81.2% (active) | 84.3% (active) | -44%
CC(=O)[O-].O=S(=O)(Nc1ncccn1)c1ccc(N=Cc2ccccc2O)cc1.O=S(=O)(Nc1ncccn1)c1ccc(N=Cc2ccccc2O)cc1.[Cu+2] | -7.4% | -21.6% | -17.4% | -8.25% | -17.6% | -1.35%
O=C(C[n+]1cccc(Cl)c1)c1cccc([N+](=O)[O-])c1 | -25.7% | -7.2% | -9.25% | -3.8% | 4.55% | -5%
NC1c2ccccc2CCc2ccccc21 | 13.6% | -13.7% | 17.6% | 3.55% | 6.8% | 6.8%
CCOC(=O)C(=[N+]=[N-])C(=O)CN1C(=O)C2CC(C)=C(C)CC2C1O (stereo not given) | -18.8% | 1.15% | -4.45% | 1.85% | -10.8% | 16.9%

SMILES | growth inhibition [1] | growth inhibition [2] | growth inhibition [3] | growth inhibition [4] | growth inhibition [5] | growth inhibition [6]
CC1(C)[C@@H]2C[C@H]1[C@@H](Cc1cccc(C[C@H]3c4cc(-c5ccccn5)ncc4[C@H]4C[C@@H]3C4(C)C)c1)c1cc(-c3ccccn3)ncc12 | 45.4% | 28.2% | 45.4% | 16.8% | 45.9% | 45.4%
CCCCC#CCN(CCCC)CCCC | -19.6% | 1% | -2.55% | 13.3% | 11.3% | -29%
C=C1CC(CCCCCCC2CC(=C)C(=O)O2)OC1=O (stereo not given) | 11.2% | 1.05% | -0.35% | 2.3% | 25.4% | -25.9%
C=C[C@@]1(C)CCC2(O)C(CCC3C2(C)CCC[C@@]3(C)COC(=O)CC(=O)OC)C1 (stereo not given in full) | 82.8% (active) | 72.1% (active) | 78% (active) | 60.5% | 76.3% (active) | 79.2% (active)
Cn1c(=O)c2c(-c3ccccc3)cc(-c3ccccc3)nc2n(C)c1=O | -18.8% | -16.1% | 1.95% | -30.7% | -10.7% | -21.4%
C/C(=C\N1CCCCC1)C(=O)c1ccc(F)cc1 | 9.3% | 13.2% | -4.65% | 6.25% | -16.4% | 24.7%
O=C(Nc1ccc([N+](=O)[O-])cc1)c1cc(N2CCOCC2)ccn1 | 38% | 16.6% | 21.6% | 15.6% | 2.15% | 25.6%
O=C(NNc1ccccc1)NNc1ccccc1 (tested in a mixture with another compound) | 11.1% | -0.45% | -0.9% | 23.8% | -12.2% | 1.65%
CC1SCC(=O)N1c1nncs1 (stereo not given) | -3.05% | -0.75% | -51.9% | -46.2% | -2.1% | -46.6%
CCOC(=O)CCC1(C(=O)OCC)CCCCC1=O (stereo not given) | -16.9% | -20.4% | -48.5% | -16.9% | -25.4% | -23.1%
O=C1c2ccccc2C(=O)N1CN1CCC(CCCC2CCN(CN3C(=O)c4ccccc4C3=O)CC2)CC1 | -58.5% | -34.2% | -36.3% | -11.1% | -48.1% | -44.8%
Cc1cccc(NN)c1 | 59.6% | 32.1% | 7.45% | 30% | 23.3% | 32.9%
CC1=CC(=C2C=CC(=O)C=C2)C=C(C)N1C | 5.6% | -5.55% | -8.05% | -4.5% | 2.4% | -3.65%
CCc1ccccc1NC(=O)/C=N/O | -27.9% | -24.1% | -17.6% | -7.3% | -22.6% | -11.2%
CCOC(=O)NNC(N)=O | -2.8% | -19.2% | -18% | -22.1% | 1.8% | -10.5%
Cc1cc(Cc2cc(Cc3cc(C)cc(C(C)(C)C)c3O)c(C)cc2C)c(O)c(C(C)(C)C)c1 | 50.4% | 18.4% | 13.3% | -1.75% | -23.4% | 38.5%
Cc1ccc2ccccc2c1Br | -4.55% | -0.85% | 1.6% | -14.8% | -3.2% | -8.55%
Oc1c2c(c3cccc4cccc1c43)=Nc1ccccc1S2 | 0.25% | 3.2% | 6.4% | -23.6% | 3.3% | 7.1%
[O-]c1on[n+](-c2ccccc2)c1CN1CCOCC1 | -8.2% | -8.35% | -9.9% | -45% | 8.1% | -3.05%
CN(CCCO)CCCO | 5.9% | -2.4% | 0.7% | 3.35% | 1.85% | -0.85%
